# AmpC inh detg = AmpC beta-lactamase inhibition with detergent present | AmpC hydrolysis of nitrocefin, absorbance 480 nm, 0.01% Triton | Potency, µM (series often up to 114 µM), for inactives: at the highest dose activity change, negative = inhibition, hits mostly inhibitors | 370,000 compounds, 0.041% hits | AID 485294;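 also: 0% = no-compound wells and -100% = no-enzyme wells; nearly all actives have a fitted effect of over 25% in size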
# Target sequence (P00811 whole entry, looked up): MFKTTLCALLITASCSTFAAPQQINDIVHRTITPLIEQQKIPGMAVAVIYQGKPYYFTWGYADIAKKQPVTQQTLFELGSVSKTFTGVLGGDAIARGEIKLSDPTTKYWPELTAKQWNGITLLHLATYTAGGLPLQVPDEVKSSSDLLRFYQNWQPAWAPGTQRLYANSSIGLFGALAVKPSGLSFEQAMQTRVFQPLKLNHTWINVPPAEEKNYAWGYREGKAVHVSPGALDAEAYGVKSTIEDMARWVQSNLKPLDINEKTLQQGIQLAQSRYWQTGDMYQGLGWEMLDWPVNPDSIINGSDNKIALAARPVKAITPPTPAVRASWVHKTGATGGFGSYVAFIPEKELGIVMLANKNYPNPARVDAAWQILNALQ
#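 AmpC (5.3 nM in the dispensed reagent) in 20 mM phosphate pH 7.0 with 0.01% (detergent screen) or 0.0001% Triton X-100 was preincubated with compounds for 15 min at room temperature. Nitrocefin was then added from an 800 uM solution, and hydrolysis was followed at 480 nm.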
# Tb PYK inh = inhibitors of Trypanosoma brucei pyruvate kinase | TbPYK enzyme, Kinase-Glo Plus ATP luminescence, 45 min | Potency, µM (titrated, usually from 76.8 µM), for inactives: top-dose activity, negative = inhibition, most hits filed as inhibitors | 410,000 compounds, 0.12% hits; also: % is scaled to controls: 0 for no effect and ±100 for the full control effect; nearly all actives have a fitted effect of over 50% in size
#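 T. brucei PYK with substrate was exposed to pin-transferred compounds across a concentration series, then started with 130 uM ADP (final). After 45 min at room temperature, Kinase-Glo Plus luminescence was read, normalized and curve-fitted.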
# Sm TGR inh = S. mansoni TGR enzyme inhibition; Q962Y6; purified TGR, DTNB reduction, TNB absorbance 405 nm; Potency, µM (top dose mostly 114 µM), for the others: at the highest dose activity change, negative = inhibition, hits mostly inhibitors; 360,000 compounds, 3% hits; also: % is scaled to controls: 0 for no effect and ±100 for the full control effect; nearly all actives have a fitted effect of over 60% in size
#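 TGR 20 nM + NADPH 100 uM (dispensed conc.), cpd preinc 15 min RT; start with NADPH (500 uM addition) then DTNB (15 mM addition). Kinetic TNB absorbance, 405 nm filter. Four-parameter Hill fit across titration.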
# AmpC no deterg = AmpC beta-lactamase inhibition without detergent; P00811; AmpC nitrocefin hydrolysis, absorbance 480 nm, 0.0001% Triton; Potency, µM (series often up to 57.1 µM), for inactives: top-dose activity change, negative = inhibition, hits mostly inhibitors; 330,000 compounds, 0.52% hits; AID 485341;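 also: plate controls were no compound for no effect and no enzyme for full effect; nearly all actives have a fitted effect of over 20% in size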
#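 AmpC (5.3 nM in the dispensed reagent) in 20 mM phosphate pH 7.0 with 0.01% (detergent screen) or 0.0001% Triton X-100 was preincubated with compounds for 15 min at room temperature. Nitrocefin was then added from an 800 uM solution, and hydrolysis was followed at 480 nm.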
# SARS PLpro yeast = inhibitors of SARS-CoV papain-like protease in yeast. Potency, µM (series often up to 32.9 µM), for the others: top-dose activity, positive = growth rescue, usual class: activators. 330,000 compounds, 0.19% hits. AID 485353. S. cerevisiae expressing SARS-CoV PLpro, growth rescue; calls by dose curve; also: 0% is about no effect; nearly all actives have a fitted effect of over 55% in size
# RE007 growth inh = less growth of the S. pombe RE007 Vpr strain. S. pombe RE007 Vpr strain, BacTiter-Glo ATP luminescence, 24 h. Potency, µM (highest dose often 92.2 µM), without a hit: at the top dose activity change, negative = less growth, actives largely listed as inhibitors. 360,000 compounds, 0.21% hits. AID 651644; active = well fitted falling curve with a large enough effect; inconclusive = small, poorly fitted or top-dose-only effect; inactive = no such curve, though single readings can be large or run the other way; also: % is scaled to controls: 0 for no effect and ±100 for the full control effect; nearly all actives have a fitted effect of over 50% in size
#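 Fission yeast RE007 carrying one integrated HIV-1 vpr copy, seeded at OD 0.01 in PMG+AL medium with 23 nL pinned compound. Grown 24 h at 30 degrees; viability read by BacTiter-Glo luminescence after 5 min.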
# Active calls of the source: *; ? = inconclusive; / = no result given; [ ] = remark or other dose. In the library only some 3.3% were active in any assay of this set; here they are far more common. Unless noted, calls follow the shape of the dose curve; as a rule, active = well fitted curve in the direction sought with a large enough effect; inconclusive = small, poorly fitted or top-dose-only effect, or another doubt; inactive = no such curve, though single readings can be large; an effect the other way counts as inactive or inconclusive. Potency is read from the fitted curve at half-maximal effect.
SMILES,AmpC inh detg,Tb PYK inh,Sm TGR inh,AmpC no deterg,SARS PLpro yeast,RE007 growth inh
CCOc1ccc(CC(=O)NC2CC(=O)N(c3ccc4c(c3)OCCO4)C2)cc1 (stereo not given),-2%,-2%,1%,/,/,/
CS(=O)(=O)N1N=C(c2ccccc2)CC1c1ccc2c(c1)OCO2 (stereo not given),?,-6%,-9%,-4%,7%,-11%
C=CCCCCCCCC(=O)OC,2%,-9%,50µM*,-11%,0%,14%
O=C(Cc1nc2ccccc2s1)c1ccc(O)cc1O,0%,/,?,-23%,-8%,/
Cc1cccc(N2CCN(C(=O)c3cnn(-c4cccc(Cl)c4C)c3C3CCNCC3)CC2)c1C,1%,0%,2%,/,/,/
Cc1cc(C)c2c(c1)[C@@H]1C=CC[C@@H]1[C@H](c1ccc(S(=O)(=O)N3CCOCC3)cc1)N2,-13%,?,2.8µM*,13%,-13%,-2%
Cc1ccc(NC(=O)CSc2nc3ccc(NC(=O)CCc4ccccc4)cc3s2)cc1,18%,0%,2%,/,/,/
COCCn1cc(C(=O)NCc2ccco2)c2c3ccccc3n(C)c2c1=O,1%,0%,-22%,2%,2%,4%
Cc1cc2c(c(=O)o1)C(c1ccc([N+](=O)[O-])o1)C(C#N)=C(N)O2 (stereo not given),1%,-15%,14µM*,-37%,-1%,2%
COC(=O)c1sccc1S(=O)(=O)N(CC(=O)Nc1ccccc1F)c1ccccc1,1%,-9%,-13%,/,/,/
Cc1ccc2[nH]c(CSc3nnc(NC(=O)COc4ccccc4Cl)s3)cc(=O)c2c1,18%,-3%,0%,/,/,/
CCCN(C(=O)/C=C/c1ccco1)c1c(N)n(Cc2ccccc2)c(=O)[nH]c1=O,4%,3%,45µM*,-7%,-1%,0%
C=C(NCc1ccccc1)c1ccccc1O,/,-8%,/,/,/,/
O=C(CCCn1c(=O)c2cccn2c2ccccc21)NCc1ccccc1Br,23%,1%,0%,/,/,/
O=C(C1=C[C@H](c2ccccc2)C[C@H](OCCCCO)O1)N1CCN(Cc2ccccc2)CC1,7%,6%,0%,142%,0%,4%
O=C(Nc1cccc(C(=O)Nc2cccc(Br)c2)c1)c1ccccc1,?,1%,12%,14µM*,-1%,-4%
O=C(O)/C=C/C(=O)Nc1ccc(N2CCOCC2)nc1N1CCOCC1,-18%,?,2.2µM*,-15%,1%,4%
Cn1c(=O)c2c(SCc3c(F)cccc3Cl)nc(CC(C)(C)C)nc2n(C)c1=O,-4%,7%,14%,3.5µM*,12%,0%
CCCN1C(=O)C(O)(c2c(C)[nH]c3ccccc23)c2ccccc21 (stereo not given),3%,-8%,45µM*,-5%,-4%,-4%
Cc1ccc(S(=O)(=O)Nc2cc(C)c(O)c(S(=O)(=O)c3ccc(C)cc3)c2)cc1,2%,0%,45µM*,-58%,-8%,-15%
Cc1ccsc1/C=C1\Oc2cc(O)ccc2C1=O,/,-16%,/,/,/,-29%
O=C(/C=C/c1ccco1)Nc1cccnc1Cl,4%,?,5.6µM*,-8%,-3%,-2%
Cc1ccc2c(C(=O)CN3CCC(C(N)=O)CC3)c(C)[nH]c2c1,2%,/,35µM*,-9%,0%,/
COc1ccc(-c2nc(CS(=O)CC(=O)NC3CCCCCC3)c(C)o2)cc1 (stereo not given),?,-2%,40µM*,70%,-3%,5%
COc1cc(C2CC(=O)N3CN(c4ccccc4C)CSC3=C2C#N)cc(OC)c1OC (stereo not given),-6%,/,?,29%,?,/
SMILES,AmpC inh detg,Tb PYK inh,Sm TGR inh,AmpC no deterg,SARS PLpro yeast,RE007 growth inh
Fc1ccc(CNc2nc(-c3ccco3)cc(C(F)(F)F)n2)cc1,-3%,12%,25µM*,-36%,-17%,5%
Cc1cccc(Cn2ccn(Cc3ccc(Cl)cc3)c(=O)c2=O)c1,19%,-13%,14%,/,/,/
O=C1NC(=O)N(CCc2ccc(F)cc2)C(=O)/C1=C/c1ccco1,?,?,?,18µM*,6%,23%
CC(NC(=O)c1ccc(CS(=O)(=O)Cc2ccccc2F)o1)c1ccc2c(c1)OCCO2 (stereo not given),-1%,-1%,35µM*,-37%,6%,3%
CCc1ccc2oc(-c3ccc(NC(=O)c4cccc(Cl)c4Cl)cc3)nc2c1,15%,2%,10%,/,/,/
COc1ccccc1OC(C)C(=O)Nc1cccc(-c2nc3ccccc3o2)c1 (stereo not given),16%,1%,7%,/,/,/
CN1CCN(C(=O)C2=C[C@H](c3csc4ccccc34)C[C@H](OCc3ccc(CO)cc3)O2)CC1,7%,-13%,-27%,189%,0%,2%
CCCCN(C(=O)/C=C/c1ccco1)c1c(N)n(Cc2ccccc2)c(=O)[nH]c1=O,-2%,-4%,?,-20%,2%,3%
CC(=O)NC(c1ccco1)c1cc(Cl)c2ccc(N3CCCCC3)nc2c1O (stereo not given),0%,/,10µM*,-11%,-6%,/
CC(/C=N/n1c(-c2cc(C)[nH]n2)n[nH]c1=S)=C\c1ccccc1,-14%,5µM*,-6%,-39%,1%,6%
O=C(Nc1nc(-c2ccccn2)cs1)Nc1ccc(F)cc1F,0%,-21%,5%,87%,-15%,-4%
COc1cc(N=c2c([N+](=O)[O-])nn(-c3ccc4c(c3)OCCO4)n2O)cc(OC)c1,-13%,6%,?,-28%,-1%,6%
Nc1c(C(O)(C(F)(F)F)C(F)(F)F)ccc2ccccc12,-5%,-1%,40µM*,26%,-12%,-5%
COc1cc(OC)c(C2C=C(c3ccc(C)cc3)Nc3c(C(=O)Nc4ccccc4)cnn32)cc1OC (stereo not given),8%,-15%,-2%,/,/,/
COC(=O)C1=C(C)NC(=O)/C1=C\c1cc(C)n(-c2ccccc2F)c1C,-4%,-15%,14µM*,-24%,-1%,2%
O=C(Cn1cc2c(n1)CCCC2)NCc1cccs1,?,3%,0%,-6%,17%,-8%
O=C(Nc1ccccc1)c1cc2ccccc2c(=O)s1,89µM*,2%,3%,-19%,-26%,0%
CSc1ccc(CCNC(=O)CCc2c(C)nc3c(c(C)nn3-c3ccc(C)c(C)c3)c2C)cc1,-1%,-4%,10%,/,/,/

# Source: PubChem BioAssay (National Center for Advancing Translational Sciences (NCATS))
